# Assay results as given in the supplement of paper PMC9135407.
# Where “and” joins values, the source holds several entries; their conditions need not be identical. Identical values can stand only once. Counter-ions that a name gives are not always drawn. In all, about 5,800 compounds went through this assay and about 620 (11%) showed activity. Many of the other results were omitted from the sample, so actives are more common in it than they were. Values without a mark were called inactive.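 Rule for the calls: active = score above a cut-off or among the top three wells of a plate; in these data no inactive exceeds 0.85.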
# Tested on: primary human hepatic stellate cells (donor 1)
# Test: scaled lipid accumulation score (0 = DMSO-like, 1 = nortriptyline-like); higher = stronger HSC inactivation (lipid re-accumulation), active = hit call of the paper
# Settings: 48 h
# [1] = library stock concentration: 1 mM
# [2] = library stock concentration: 3.33 mM
# [3] = library stock concentration: 10 mM
# [4] = library stock concentration: 80 uM
# [5] = library stock concentration: 400 uM
# [6] = library stock concentration: 2 mM
smiles,measurement,setting,value
CS(=O)(=O)Nc1ccc([N+](=O)[O-])cc1Oc1ccccc1 [Nimesulide],scaled lipid accumulation score,,0.061
same,scaled lipid accumulation score,[1],≤ 0
same,scaled lipid accumulation score,[2],≤ 0
same,scaled lipid accumulation score,library stock concentration: 16.2 mM,0.012
CC(=O)OCOC(c1cc([N+](=O)[O-])ccc1Oc1ccc(Br)cc1)P(=O)(OCOC(C)=O)OCOC(C)=O (stereo unspecified),scaled lipid accumulation score,library stock concentration: 8.1 mM,0.887 (active)
CC(=O)OCOC(c1ccc2ccccc2c1)P(=O)(OCOC(C)=O)OCOC(C)=O (stereo unspecified),scaled lipid accumulation score,library stock concentration: 11 mM,0.031
Cn1cc(C(F)(F)F)nc1-c1ccc(OCC(O)CNCCOc2ccc(O)c(C(N)=O)c2)cc1 (stereo unspecified),scaled lipid accumulation score,[3],0.731
COc1cc2ncnc(Sc3nnc(C)s3)c2cc1OC [listing 1 of 2 here],scaled lipid accumulation score,[2],≤ -0.009
COc1cc2ncnc(Nc3cc(Br)c(O)c(Br)c3)c2cc1OC,scaled lipid accumulation score,[4],≤ 0
same,scaled lipid accumulation score,[5],≤ 0
same,scaled lipid accumulation score,[6],≤ 0
same,scaled lipid accumulation score,[3],0.04
COc1cc2ncnc(Sc3nnc(C)s3)c2cc1OC [listing 2 of 2 here],scaled lipid accumulation score,[3],0.919 (active)
C=CC(=O)Nc1cc(NC(=O)c2ccc(C)c(NC(=O)c3ccno3)c2)cc(C(F)(F)F)c1,scaled lipid accumulation score,[4],≤ 0
same,scaled lipid accumulation score,[5],≤ 0
same,scaled lipid accumulation score,[6],≤ 0
same,scaled lipid accumulation score,[3],0.311
Nc1ncnc2nc(-c3ccc(N4CCOCC4)nc3)cc(-c3cccc(Br)c3)c12 [listing 1 of 2 here],scaled lipid accumulation score,[3],0.982 (active)
Nc1ncnc2nc(-c3ccc(N4CCOCC4)nc3)cc(-c3cccc(Br)c3)c12 [ABT 702 dihydrochloride],scaled lipid accumulation score,[3],0.275
Nc1ccc(-c2cccc3c(=O)cc(N4CCOCC4)oc23)cc1,scaled lipid accumulation score,[3],≤ -0.001
Nc1ncnc2nc(-c3ccc(N4CCOCC4)nc3)cc(-c3cccc(Br)c3)c12 [listing 2 of 2 here],scaled lipid accumulation score,[4],≤ -0.001
same,scaled lipid accumulation score,[5],0.008
same,scaled lipid accumulation score,[6],≤ -0.001
O=C(CCBr)N1CCN(C(=O)CCBr)CC1 [Pipobroman],scaled lipid accumulation score,[3],≤ -0.027
S=C=Nc1cccc(NC(=S)NCCCCNC(=S)Nc2cccc(N=C=S)c2)c1,scaled lipid accumulation score,[2],0.004
same,scaled lipid accumulation score,[3],0.023
CCNC(=O)c1noc(-c2cc(Cl)c(O)cc2O)c1-c1ccc(OC)cc1,scaled lipid accumulation score,[2],0.783
same,scaled lipid accumulation score,[3],0.741
CCNC(=O)c1noc(-c2cc(C(C)C)c(O)cc2O)c1-c1ccc(CN2CCOCC2)cc1 [listing 1 of 2 here],scaled lipid accumulation score,[2],0.91 (active)
CCNC(=O)c1noc(-c2cc(C(C)C)c(O)cc2O)c1-c1ccc(CN2CCOCC2)cc1 [listing 2 of 2 here],scaled lipid accumulation score,[4],0.702
same,scaled lipid accumulation score,[5],0.802
same,scaled lipid accumulation score,[6],0.808
same,scaled lipid accumulation score,[3],0.831 and 0.776
CN(C1CCc2c(c3ccccc3n2CC(=O)O)C1)S(=O)(=O)c1ccc(F)cc1 (stereo unspecified),scaled lipid accumulation score,[1],0.083
CN(C)CC(=O)Nc1ccc2[nH]c(=O)c3ccccc3c2c1,scaled lipid accumulation score,[2],≤ 0 and ≤ -0.009
same,scaled lipid accumulation score,[3],0.59 and 0.025
CN(C)[C@@H]1CCc2[nH]c3ccc(NC(=O)c4ccc(F)cc4)cc3c2C1.Cl,scaled lipid accumulation score,[3],1.37 (active)
CCCCCCCCCCCCCCCC(O)C(N)CO (racemic) [DL-Dihydrosphingosine],scaled lipid accumulation score,[1],≤ -0.021
NC(=O)c1cnc(N[C@@H]2CCCC[C@@H]2N)nc1Nc1cccc(-n2nccn2)c1,scaled lipid accumulation score,[4],≤ 0
same,scaled lipid accumulation score,[5],0.015
same,scaled lipid accumulation score,[6],0.218
same,scaled lipid accumulation score,[2],0.214
same,scaled lipid accumulation score,[3],0.215 and 0.449
Cc1cc(O)cc(C)c1Cl [Chloroxylenol],scaled lipid accumulation score,[3],≤ 0
C[C@H]1c2cccc(O)c2C(O)=C2C(=O)[C@]3(O)C(O)=C(C(N)=O)C(=O)[C@@H](N(C)C)[C@@H]3[C@@H](O)[C@@H]21 [Doxycycline Hyclate],scaled lipid accumulation score,[2],≤ 0
same,scaled lipid accumulation score,[3],≤ -0.001
CC(C)OC(=O)CCC/C=C\C[C@@H]1[C@@H](/C=C/[C@@H](O)CCc2ccccc2)[C@H](O)C[C@@H]1O [17-phenyl trinor Prostaglandin F2.alpha. isopropyl ester],scaled lipid accumulation score,[1],≤ 0
CC(C)Nc1ncccn1,scaled lipid accumulation score,[3],≤ 0
C(=C\c1ccccc1)/CN1CCN(C(c2ccccc2)c2ccccc2)CC1 [Cinnarazine],scaled lipid accumulation score,library stock concentration: 5.4 mM,0.328
same,scaled lipid accumulation score,[3],0.423
COc1ccc(-c2cc(C(F)F)nn2-c2ccc(S(N)(=O)=O)cc2)cc1F [Deracoxib],scaled lipid accumulation score,library stock concentration: 5 mM,≤ 0
CCCCC/C=C\C/C=C\C/C=C\CCCCC(=O)OC [.gamma.-Linolenic Acid methyl ester],scaled lipid accumulation score,[1],≤ 0
O=C(O)CCCCCC[C@@H]1[C@@H](CC[C@@H](O)CCc2cccc(C(F)(F)F)c2)[C@H](O)C[C@@H]1O,scaled lipid accumulation score,[1],≤ 0
"CCCCC(C)(C)[C@H](O)/C=C/[C@H]1[C@H](O)CC(=O)[C@@H]1CC(=O)CCCCC(=O)O [16,16-dimethyl-6-keto Prostaglandin E1]",scaled lipid accumulation score,[1],≤ 0
CC[C@]1(O)C[C@H]2CN(CCc3c([nH]c4ccccc34)[C@@](C(=O)OC)(c3cc4c(cc3OC)N(C=O)[C@H]3[C@@](O)(C(=O)OC)[C@H](OC(C)=O)[C@]5(CC)C=CCN6CC[C@]43[C@@H]65)C2)C1.O=S(=O)(O)O [Vincristine sulfate],scaled lipid accumulation score,[3],1.36 (active)
CC[C@]1(O)C[C@H]2CN(CCc3c([nH]c4ccccc34)[C@@](C(=O)OC)(c3cc4c(cc3OC)N(C=O)[C@H]3[C@@](O)(C(=O)OC)[C@H](OC(C)=O)[C@]5(CC)C=CCN6CC[C@]43[C@@H]65)C2)C1 [Vincristine],scaled lipid accumulation score,[2],0.004
same,scaled lipid accumulation score,[3],0.512
CC[C@]1(O)C[C@@H]2CN(CCc3c([nH]c4ccccc34)[C@@](C(=O)OC)(c3cc4c(cc3OC)N(C=O)[C@H]3[C@@](O)(C(=O)OC)[C@H](OC(C)=O)[C@]5(CC)C=CCN6CC[C@]43[C@@H]65)C2)C1.O=S(=O)(O)O,scaled lipid accumulation score,[3],1.47 (active)
CCC1(O)CC2CN(CCc3c([nH]c4ccccc34)[C@@](C(=O)OC)(c3cc4c(cc3OC)N(C=O)C3[C@]45CCN4CC=C[C@@](CC)([C@@H](OC(C)=O)[C@]3(O)C(=O)OC)[C@H]45)C2)C1.O=S(=O)(O)O (stereo partly specified) [Vincristine sulfate],scaled lipid accumulation score,[3],0.897 (active)
"Cn1nc2c3c(cccc31)C(=O)c1ccccc1-2 [JNK Inhibitor, Negative Control]",scaled lipid accumulation score,[2],≤ 0
Cc1ccc2nc(NC(=O)CSc3nc4c(c(=O)n3-c3ccccc3)SCC4)sc2c1,scaled lipid accumulation score,[2],≤ 0
same,scaled lipid accumulation score,[3],0.76
COc1ccc(CNc2nc(N(CCO)CCO)nc3c2ncn3C(C)C)cc1 [Cdk2 Inhibitor III],scaled lipid accumulation score,[2],0.067
CCCCCCCC/C=C\CCCCCCCCCCCCCC(=O)NCCS(=O)(=O)O [N-Nervonoyl Taurine],scaled lipid accumulation score,[1],0.028
CCCCC[C@H](O)/C=C/[C@H]1CC[C@@H](O)[C@@H]1CCCCCCC(=O)O [11-deoxy Prostaglandin F1.beta.],scaled lipid accumulation score,[1],≤ 0
CCCCCCCCCC(=O)CC(=O)N[C@H]1CCOC1=O [N-3-oxo-dodecanoyl-L-Homoserine lactone],scaled lipid accumulation score,[1],0.017
COc1cc2ncc(-c3ccccc3)nc2cc1OC,scaled lipid accumulation score,[2],≤ 0
same,scaled lipid accumulation score,library stock concentration: 18.8 mM,0.096
COc1cc2ncc(-c3ccccc3)nc2cc1OC [Tyrphostin AG 1296],scaled lipid accumulation score,[2],≤ -0.009
same,scaled lipid accumulation score,[3],≤ 0
COc1cc2c(cc1OC)-c1cc3nc4ccccc4nc3n1C(C)(C)C2,scaled lipid accumulation score,[3],0.923 (active)
CN(CCO)CC(O)Cn1cnc2c1c(=O)n(C)c(=O)n2C (stereo unspecified),scaled lipid accumulation score,[3],≤ 0
c1([C@]2(C(=O)OC)c3c(c4c(cccc4)[nH]3)CN(CC5C2)CC(CC)=C5)cc6c(N(C)[C@]7([H])[C@]6(CC8)[C@]([H])(N89)[C@@](CC)(C=CC9)[C@@H](OC(=O)C)[C@]7(O)C(=O)OC)cc1OC.C(=O)(O)[C@H](O)[C@@H](O)C(=O)O.C(=O)(O)[C@H](O) (stereo partly specified) [Vinorelbine Tartrate],scaled lipid accumulation score,[2],1.26 (active)
same,scaled lipid accumulation score,[3],0.863 (active)
CCC1=C[C@@H]2CN(C1)Cc1c([nH]c3ccccc13)[C@@](C(=O)OC)(c1cc3c(cc1OC)N(C)[C@H]1[C@@](O)(C(=O)OC)[C@H](OC(C)=O)[C@]4(CC)C=CCN5CC[C@]31[C@@H]54)C2 [Vinorelbine],scaled lipid accumulation score,library stock concentration: 2.6 mM,0.75
CCC1=C[C@H]2CN(C1)Cc1c([nH]c3ccccc13)[C@@](C(=O)OC)(c1cc3c(cc1OC)N(C)[C@H]1[C@@](O)(C(=O)OC)[C@H](OC(C)=O)[C@]4(CC)C=CCN5CC[C@]31[C@@H]54)C2.O=C(O)C(O)C(O)C(=O)O,scaled lipid accumulation score,[3],1.52 (active)
COc1ccc2c(c1)c(CC(=O)O)c(C)n2Cc1ccc(Cl)cc1 [1-(4-Chlorobenzyl)-5-methoxy-2-methylindole-3-acetic acid],scaled lipid accumulation score,[3],0.078
Cc1cccc(C#Cc2ccccc2)n1,scaled lipid accumulation score,[2],≤ 0
same,scaled lipid accumulation score,[3],0.052
NS(=O)(=O)C#Cc1ccccc1 [Pifithrin->m],scaled lipid accumulation score,[3],1.46 (active)
Nc1ccccc1S(N)(=O)=O [2-Aminobenzenesulfonamide],scaled lipid accumulation score,,≤ 0
Cc1cccc(C#Cc2ccccc2)n1 [6-Methyl-2-(phenylethynyl)pyridine hydrochloride],scaled lipid accumulation score,[3],≤ -0.034
Cc1cccc(C#Cc2ccccc2)n1 [MPEP hydrochloride],scaled lipid accumulation score,[3],0.053
NS(=O)(=O)C#Cc1ccccc1 [Pifithrin-mu],scaled lipid accumulation score,[3],1.02 (active)
FC(F)(F)c1ccc(/C=C\c2cc(Cl)cc(Cl)c2)cc1,scaled lipid accumulation score,[1],≤ 0
CCCCC/C=C\C/C=C\C/C=C\C/C=C\CCCC(=O)C(F)(F)F [Arachidonyl Trifluoromethyl Ketone],scaled lipid accumulation score,[1],≤ 0
